In PubChem BioAssay (EPA / NIEHS) one finds outcome and AC50 data, which are given here for 26 molecules.

Structures are written as SMILES. Several values for one entry are separate records, joined by “and”; a condition that tells them apart may be missing. Equal values may be shown once. Records with an inconclusive call do not appear. Activity calls are given as the source filed them. Rule for the calls: active = hit-call score of the fitted dose curve at least 0.9, where 1 is the maximum; inconclusive = response in the unintended direction; inactive = score below 0.9.

One may read the AC50 as the midpoint of the concentration-response curve, whichever way the signal moves.

The test can be described thus: ACEA_ER_AUC_viability: ACEA Biosciences xCELLigence Real-Time Cell Analysis on Estrogen Receptor Agonism for Viability (AID 2283782).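 Note: continuous compound exposure with impedance area under curve over 80 h; hit means loss of impedance signal meaning reduced cell growth or viability.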 On the procedure: ACEA_ER is a cell-based, single-readout assay that uses T47D, a human breast cell line, with measurements taken at 80 hours after chemical dosing in a 96-well plate, although TO2 (mc0.srcf) used a 384-well plate. Differences in plate size can be ignored given data normalization.ACEA_ER_AUC_viability is one of two assay component(s) measured or calculated from the ACEA_ER assay. It is designed to make measurements of real-time cell-growth kinetics, a form of growth reporter, as detected with electrical impedance signals by Real-Time Cell Electrode Sensor (RT-CES) technology.Data from the assay component ACEA_ER_AUC_viability was analyzed in the positive analysis fitting direction relative to DMSO as the negative control and baseline of activity. Using a type of growth reporter, loss-of-signal activity can be used to understand changes in the viability. Furthermore, this assay endpoint can be referred to as a secondary readout, because this assay has produced multiple assay endpoints where this one serves a viability function. To generalize the intended target to other relatable targets, this assay endpoint is annotated to the cell cycle intended target family, where the subfamily is cytotoxicity.
The xCELLigence system Multi-E-Plate stations were used to measure the time-dependent response to chemicals. Each compound was tested in an eight-point, 1:4 serial dilution series starting at a maximum final concentration of 100 uM. A maximum starting concentration of 0.5% DMSO was present in the 100 uM chemical samples and was diluted along with the test article dilution series. The screen was performed in biological duplicate using two separate, 96-well, E-Plates 96 for each dilution series (n = 2). Positive controls (MG132 and E2) and a negative control (assay media) were tested in quadruplicate on each testing plate. Then, 0.5% and 0.125% DMSO were tested in duplicates in each plate to serve as solvent controls for the 2 highest concentrations of testing compounds: 100 uM and 25 uM. Reference compounds were tested with 8 concentrations with 1:5 serial dilutions. All screening was carried out by ACEA Biosciences, Inc. (San Diego, CA). T-47D cells purchased from ATCC were maintained in RPMI1640 media supplemented with 10% characterized fetal bovine serum (FBS). Before screening, T-47D cells were preconditioned in assay medium: phenol red-free RPMI1640 supplemented with 10% charcoal-stripped FBS. Cells were then detached and seeded in E-Plates 96 in assay medium. After overnight monitoring of growth once every hour, compounds were added to […] cells and remained in the medium until the end of the experiment. Cellular responses were then recorded once every 5 min for the first 5 h, and once every hour for an additional 100 h.
For the molecule `CCCCOCCOCCOCc1cc2c(cc1CCC)OCO2`, the molecule was called inactive. In the case of `COC(=O)CSc1cc(N=c2sc(=O)n3n2CCCC3)c(F)cc1Cl`, the molecule was called inactive. Same read-out and setting: for `Cc1nn(C)c(Oc2ccccc2)c1C=NOCc1ccc(C(=O)OC(C)(C)C)cc1` the value was “inactive”. `Oc1ccc(C(c2ccc(O)cc2)C(Cl)(Cl)Cl)cc1`: the AC50 was 83.7 µM (active). Same read-out and setting: for `CC(C)CCCCCCc1ccc(O)cc1` the value was 20.2 µM (active) and 21.5 µM (active) and 20.6 µM (active).

As to `CCSC(=O)N(CC(C)C)CC(C)C`, the molecule was classed as inactive. On the same count and under the same terms, as for `CCCCC(CC)COC(=O)c1ccccc1C(=O)O` (stereo unspecified), the entry is “inactive”. Consider `O=C(Nc1ccc([N+](=O)[O-])cc1Cl)c1cc(Cl)ccc1O`, for which the AC50 is 2.89 µM (active).

Regarding `CCCCCCC(C)OC(=O)COc1nc(F)c(Cl)c(N)c1Cl` (stereo unspecified), the AC50 was 14.3 µM (active).

In the case of `CSC(=O)c1cccc2nnsc12`, the molecule was classed as inactive. For `CCCCC(CC)CN1C(=O)C2C3C=CC(C3)C2C1=O` (stereo unspecified), the concentration at half-maximal activity (AC50) was 70.2 µM (active). `O=C(O)C1(C(=O)Nc2ccc(Cl)cc2Cl)CC1`: the call was inactive.

For the molecule `CCCOC(=O)c1ccc(C(=O)OCCC)nc1`, the molecule was called inactive. Turning to `c1ccc(Nc2ccccc2)cc1`, the result was inactive. Still for that read-out and setting: for `CCOC(=O)COc1cc(-n2ncc(C(F)(F)F)c(C)c2=O)c(F)cc1Cl` the value was “inactive”. Consider `CCOC(=O)NCCOc1ccc(Oc2ccccc2)cc1`, for which the half-maximal activity concentration (AC50) is 95.3 µM (active). On to `O=C(O)c1ccccc1`, for which the call was inactive. Still for that read-out and setting: as for `CCCCCOC(=O)COc1cc(N2C(=O)C3=C(CCCC3)C2=O)c(F)cc1Cl`, the entry is “inactive”; as for `COc1c(Cl)ccc(Cl)c1C(=O)O`, “inactive”. On the same count and under the same terms, for `CCC(C)OC(=O)N1CCCCC1CCO` (stereo unspecified) the value was “inactive”; for `c1ccc2[nH]c(-c3cscn3)nc2c1`, “inactive”; for `CN(C)C(=O)Nc1ccc(Cl)c(Cl)c1`, “inactive”. With `N#CSCSc1nc2ccccc2s1`, the AC50 was 10.9 µM (active).

For `C=CCOC(Cn1ccnc1)c1ccc(Cl)cc1Cl` (stereo unspecified), the half-maximal activity concentration (AC50) is 50 µM (active). As to `COC(=O)c1ccc(I)cc1S(=O)(=O)NC(=O)Nc1nc(C)nc(OC)n1`, the outcome was inactive. Turning to `S=C(S)NCCNC(=S)S.[Mn+2].[S-]C([S-])=NCCN=C([S-])[S-].[Zn+2]`, the result was inactive.
